# Hits are enriched below; roughly 19% of the tested compounds scored in any of these assays.
# TDP1 cell noCPT – qHTS for Inhibitors of human tyrosyl-DNA phosphodiesterase 1 (TDP1): qHTS in cells in absence of CPT; AID 686978, 2013; Potency, µM (highest dose often 46.2 µM), for inactives: at the top dose activity change, negative = growth inhibition, hits mostly inhibitors; DT40 Tdp1-/- hTDP1 cells, no CPT, ATP luminescence, 48 h; 420,000 compounds, 15% hits; note: nearly all actives have a fitted effect of over 55% in size
#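 Compound effects on proliferation are scored in DT40 Tdp1-/-;hTDP1 cells in the absence of CPT. ATP levels (CellTiter-Glo luminescence) are recorded after a ≥48 hr, 37 °C incubation.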
# RORgamma inh – qHTS for inhibitors of ROR gamma transcriptional activity; Drosophila S2 Gal4-RORgamma UAS-luciferase reporter, 20 h; Potency, µM (highest dose often 53.6 µM), without a hit: at the highest dose activity change, negative = inhibition, actives largely listed as inhibitors; 310,000 compounds, 5.4% hits; note: nearly all actives have a fitted effect of over 60% in size
# Target sequence (P51450 whole entry, looked up, the tested form may be a part): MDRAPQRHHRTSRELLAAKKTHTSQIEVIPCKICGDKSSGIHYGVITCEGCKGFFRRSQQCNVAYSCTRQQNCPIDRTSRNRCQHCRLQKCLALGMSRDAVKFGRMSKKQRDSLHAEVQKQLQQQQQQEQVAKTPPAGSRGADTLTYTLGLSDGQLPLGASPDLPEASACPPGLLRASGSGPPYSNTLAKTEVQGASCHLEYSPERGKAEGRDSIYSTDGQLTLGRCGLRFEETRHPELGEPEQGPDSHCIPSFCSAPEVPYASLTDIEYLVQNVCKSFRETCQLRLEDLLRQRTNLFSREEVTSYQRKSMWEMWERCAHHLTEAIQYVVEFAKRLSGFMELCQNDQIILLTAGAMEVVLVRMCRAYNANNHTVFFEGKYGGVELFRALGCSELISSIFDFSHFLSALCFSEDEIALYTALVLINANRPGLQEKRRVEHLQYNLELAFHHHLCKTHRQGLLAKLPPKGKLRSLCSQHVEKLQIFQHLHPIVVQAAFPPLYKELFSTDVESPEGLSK
#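 Schneider cells (Drosophila), stable Gal4 DBD–ROR gamma + UAS-luc; 1 hr cmpd preincubation; Cu2+ induction 700 uM final; 20 hr ambient; luminescence.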
# Gal4-VP16 FLuc – VP16 counterscreen qHTS for inhibitors of ROR gamma transcriptional activity. 310,000 compounds, 3.5% hits. AID 2546, 2010. Drosophila S2 Gal4-VP16 UAS-luciferase, luminescence, 20 h. Potency, µM (highest dose often 53.6 µM), without a hit: at the top dose activity, negative = inhibition, most hits filed as inhibitors;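 note: Gal4-VP16 expression switched on by copper sulfate through the metallothionein promoter; nearly all actives have a fitted effect of over 50% in size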
# TDP1 inh – qHTS Assay for Inhibitors of Tyrosyl-DNA Phosphodiesterase (TDP1) | Tyrosyl-DNA phosphodiesterase 1 (Homo sapiens), Q9NUW8 | recombinant TDP1, AlphaScreen DNA substrate cleavage | Potency, µM (series often up to 130 µM), for the others: at the highest dose activity change, negative = inhibition, usual class: inhibitors | 350,000 compounds, 0.28% hits | AID 485290, 2010; note: nearly all actives have a fitted effect of over 40% in size
#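 Here, a 5' biotin and 3' phosphotyrosine-FITC DNA oligonucleotide reports Tdp1 activity: intact substrate bridges AlphaScreen beads, while cleavage leaves a 3' phosphate and drops signal. All incubations at room temperature.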
# TDP1 cell CPT – qHTS for Inhibitors of human tyrosyl-DNA phosphodiesterase 1 (TDP1): qHTS in cells in presence of CPT; chicken DT40 Tdp1-/-;hTDP1 cells + 20 nM CPT, ATP luminescence, 48 h; Potency, µM (highest dose often 46.2 µM), inactives show at the top dose activity change, negative = growth inhibition, usual class: inhibitors; 420,000 compounds, 12% hits; AID 686979, 2013; note: nearly all actives have a fitted effect of over 55% in size
#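 Chicken DT40 Tdp1-/- cells stably complemented with human TDP1 were seeded at 400 cells/well in medium containing 20 nM camptothecin, exposed to pin-transferred compounds, and grown at 37 °C for at least 48 hr. Viability was read as ATP luminescence.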
# * marks the source's active call; other numbers are inactive results; ? = inconclusive; . = no result shown; [ ] = remark or other dose. Calls come from the whole dose curve; as a rule, active = well fitted curve in the direction sought with a large enough effect; inconclusive = small, poorly fitted or top-dose-only effect, or another doubt; inactive = no such curve, though single readings can be large; an effect the other way counts as inactive or inconclusive. % is set by controls: 0 for no effect and ±100 for the full control effect; potency is the fitted concentration of half-maximal effect.
SMILES,TDP1 cell noCPT,RORgamma inh,Gal4-VP16 FLuc,TDP1 inh,TDP1 cell CPT
CCOC(=O)N1CCN(S(=O)(=O)c2ccc(F)c(C(=O)Nc3ccc(C)c(Cl)c3)c2)CC1,21µM*,?,-11%,0%,16µM*
Cc1ccc(NC(=O)C(C)N2C(=O)c3ccccc3S2(=O)=O)cc1Cl (stereo not given),1%,.,.,.,-11%
CCOc1ccccc1NC(=O)c1c2c(nc3ccccc13)C(=O)N(C1CCCCC1)C2,5.8µM*,.,.,11%,6.5µM*
COc1ccc(S(=O)(=O)Nc2cccc(-c3ccc4nncn4n3)c2)cc1F,2.3µM*,31%,2%,4%,2.3µM*
CC(=O)Nc1ccc(/C=C/c2noc(-c3ccccc3O)n2)cc1,3%,10%,-11%,4%,-11%
Cc1c(C(=O)Nc2ccc(S(=O)(=O)N3CCOCC3)cc2)cccc1[N+](=O)[O-],?,?,0%,.,?
CCCCCCCCCCOC(=O)Cn1c(COc2ccc(Cl)cc2)[n+](C)c2ccccc21,4.6µM*,?,?,.,4.1µM*
c1ccc(Cn2c(-c3ccco3)nc3nc4ccccc4nc32)cc1,?,9%,4%,0%,13µM*
O=C1NC(Cc2ccccc2)C(=O)N1Cc1ccccc1 (stereo not given),-18%,.,.,.,4%
CCOc1ccc(S(=O)(=O)Nc2cc(SCC(=O)O)c(O)c3ccccc23)cc1,4.6µM*,10µM*,?,.,3.7µM*
c1ccc(-c2oc3ncnc(NCCCN4CCOCC4)c3c2-c2ccccc2)cc1,23µM*,-20%,?,4%,?
Cc1ccc(N(C(=O)COc2ccccc2C)S(=O)(=O)c2ccc(Cl)cc2)cc1,?,.,.,3%[2.28 µM],?
O=C(Nc1nc2ccccc2[nH]1)c1ccccc1[N+](=O)[O-],-1%,8.9µM*,22µM*,5%,4%
COC(=O)CCC(=O)N(CCN(Cc1ccccc1)C(=O)CCC(=O)OC)Cc1ccccc1,-12%,.,.,.,?
N#Cc1c(NC(=O)CSc2nnc(-c3ccccc3)o2)sc2c1CCCC2,?,33%,27%,.,?
Cc1cccc(C)c1NC(=O)c1ccc2c(c1)CCN2S(C)(=O)=O,-3%,6%,5%,.,-5%
CCN(C(C)=O)c1nc(CCl)cs1,-19%,5%,-8%,7%,?
COc1ccccc1Cc1c(-c2ccc(C)cc2)nc2c(C)cc(Br)cn12,21µM*,.,.,.,21µM*
Cc1ccc2c(c1)c(N=Nc1cccc(C(=O)O)c1)c(O)n2C,-2%,-2%,-4%,0%,?
CCc1ccc(-n2c(=O)c3c4c(sc3n(CC(=O)c3ccc(Br)cc3)c2=O)CCC4)cc1,3.7µM*,.,.,-1%,5.8µM*
S=c1[nH]nc(CSc2nc3ccccc3s2)n1C1CCCCC1,?,0.2µM*,1.3µM*,7%,?
C=C1CC/C=C(\C)CC[C@@H]2[C@@H]1CC2(C)C,-6%,14%,-1%,-6%[56.1 µM],-8%
O=[N+]([O-])c1ccc(Oc2ccc(Oc3ccc(C(F)(F)F)cn3)cc2)nc1,26µM*,?,-16%,0%,?
COC(=O)/C(=C\Nc1ccc(Cl)cc1Cl)NC(=O)c1ccc(Cl)cc1Cl,?,-4%,-3%,4%,21µM*
CC(=O)N1N=C(c2ccccc2)CC1c1ccc(F)cc1 (stereo not given),?,-25%,3%,.,-28%
CC(C)(C)C(=O)NC(=S)Nc1ccc(Cc2ccncc2)cc1,?,13µM*,13µM*,5%,?

# Source: PubChem BioAssay (National Center for Advancing Translational Sciences (NCATS))
